HT1080 IDH1KD tx: qHTS for induction of synthetic lethality in tumor cells producing 2HG: qHTS for the HT-1080-IDH1KD cell line. HT-1080 IDH1 knockdown viability, ATP luminescence, 48 h. hit rate 2% among 360,000. Potency, µM (titrated, usually from 46.1 µM), actives largely listed as cytotoxic. AID 686971, 2013
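Assay cells: HT-1080 with IDH1 knockdown, 750 per well, RPMI/5% FBS. Exposure: 48 h at 37 °C following 2 h pre-incubation. Read: CellTiter-Glo luminescence; fitted concentration-response, curve class assigned.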
KB-3-1 tox: qHTS assay for MDR1-selective chemotherapeutics: Primary screen using the parental adenocarcinoma cell KB-3-1; KB-3-1 viability, CellTiter-Glo ATP luminescence, 72 h; Potency, µM (series often up to 46.1 µM), hits mostly cytotoxic; hit rate 1.4% among 400,000; also: nearly all actives have a fitted effect of over 60% in size
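KB-3-1 parental drug-naive adenocarcinoma cells in DMEM/10% FBS, incubated 72 h at 37 C with pin-transferred compounds across a concentration series. Viability by CellTiter-Glo luminescence; concentration-response curves fitted after normalization.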
HT1080-NT tox: qHTS for induction of synthetic lethality in tumor cells producing 2HG: qHTS for the HT-1080-NT fibrosarcoma cell line; hit rate 1.6% among 360,000; AID 686970, 2013; HT-1080-NT fibrosarcoma viability, CellTiter-Glo ATP luminescence, 48 h; Potency, µM (highest dose often 46.1 µM), hits mostly cytotoxic;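 also: NT is the 2HG producing partner of a matched IDH1 knockdown line; nearly all actives have a fitted effect of over 55% in size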
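Compounds were tested in concentration-response format on HT-1080-NT cells for 48 hours at 37 degrees C. Cell viability came from CellTiter-Glo luminescence; curves were classified by r2, response magnitude and activity.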
KB-V1 cytotox: qHTS assay for MDR1-selective chemotherapeutics: Primary screen using the drug-selected MDR subline cells KB-V1. AID 1347076, 2019. KB-V1 MDR cells viability, CellTiter-Glo, 72 h. hit rate 3.4% among 400,000. Potency, µM (doses to about 46.1 µM), most hits filed as cytotoxic; also: nearly all actives have a fitted effect of over 60% in size
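Luminescent ATP read-out (CellTiter-Glo, 10 min) measures survival of drug-selected KB-V1 MDR cells after 72 h, 37 degrees C compound exposure. Medium: phenol-red-free DMEM, 10% FBS. Values from fitted concentration-response curves.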
DT40 TDP1 no CPT: qHTS for Inhibitors of human tyrosyl-DNA phosphodiesterase 1 (TDP1): qHTS in cells in absence of CPT. Potency, µM (highest dose often 46.2 µM), most hits filed as inhibitors. DT40 Tdp1-/- hTDP1 cells, no CPT, ATP luminescence, 48 h. hit rate 15% among 420,000; also: nearly all actives have a fitted effect of over 55% in size
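Stably hTDP1-transfected Tdp1-null chicken DT40 cells were treated with library compounds minus camptothecin and grown for at least 48 hr at 37 °C, after which cellular ATP was quantified by luminescence.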
TDP1 cell CPT: qHTS for Inhibitors of human tyrosyl-DNA phosphodiesterase 1 (TDP1): qHTS in cells in presence of CPT; chicken DT40 Tdp1-/-;hTDP1 cells + 20 nM CPT, ATP luminescence, 48 h; Potency, µM (titrated, usually from 46.2 µM), hits mostly inhibitors; hit rate 12% among 420,000; AID 686979, 2013; also: nearly all actives have a fitted effect of over 55% in size
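Chicken DT40 Tdp1-/- cells stably complemented with human TDP1 were seeded at 400 cells/well in medium containing 20 nM camptothecin, exposed to pin-transferred compounds, and grown at 37 °C for at least 48 hr. Viability was read as ATP luminescence.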
A number is an active result; n = inactive; u = inconclusive; x = no result shown; ! = a repeat was not active; [ ] = remark or other dose. Rows were chosen to be rich in hits. Some 19% of all compounds tested hit in one or more screens of this group. Calls follow the shape of the dose curve; as a rule, active = well fitted curve in the direction sought with a large enough effect; inconclusive = small, poorly fitted or top-dose-only effect, or another doubt; inactive = no such curve, though single readings can be large; an effect the other way counts as inactive or inconclusive.

SMILES | HT1080 IDH1KD tx | KB-3-1 tox | HT1080-NT tox | KB-V1 cytotox | DT40 TDP1 no CPT | TDP1 cell CPT
CCOc1cc(C2c3c(oc4ccccc4c3=O)C(=O)N2Cc2ccccc2Cl)ccc1O (configuration not stated) | x | n | x | n | u | u
COc1cc(/C=N/O)cc(Cl)c1OC | n | n | n | n | n | n
O=C(Nc1ccccn1)C(c1ccccc1)c1ccccc1 | n | n | n | n | 20.6µM | 14.6µM
Cc1ccc(OCc2nnc(SCC(=O)C(C)(C)C)n2Cc2ccco2)cc1 | n[9.24 µM] | u | n | u | 16.4µM | u
Cc1noc(C)c1S(=O)(=O)NC(=O)C1(C)CCN1C(=O)C1(c2ccc(Cl)cc2)CC1 (configuration not stated) | u | n | n | n | n | n
Cc1cc(C(=O)CSc2nc3ccccc3c(=O)[nH]2)c(C)n1C | n | n | n | n | 6.51µM | u
Cc1oc2ncnc(N3CCOCC3)c2c1C(=O)Nc1ccc(Br)cc1F | x | n | x | n | n | n
COc1ccc(C(=O)Nc2ccc(Cl)c(S(=O)(=O)N3CCOCC3)c2)cc1 | n | u | 3.66µM | 7.31µM | u | u
CNC(=O)C1(C)Cc2c(-c3ccc4c(c3)OCO4)ccnc2O1 (configuration not stated) | n | n | n | n | u | u
CC(/C=N/NC(=O)c1nnn(-c2nonc2N)c1CN(C)C)=C\c1ccco1 | n | n | n | n | n | n
Cc1ccc(C(=O)Nc2nc(=O)n(C(=O)c3ccccc3C)s2)cc1 | u | n | u | n | 13µM | 12µM
COc1cc2cc(C)nc(Cc3cccc4ccccc34)c2cc1OC | u | n | u | n | 23µM | 15µM
CC(C)c1ccc(O)c(NC(=O)c2ncn[nH]2)c1 | n | n | n | n | n | n
O=C(Nc1ccc(F)cc1)c1ccc(S(=O)(=O)NCC2CCCO2)cc1 (configuration not stated) | n[9.24 µM] | u | u | 13µM | 13µM | 18µM
CCCc1c(C(=O)N/N=C(\C)c2cccnc2)nnn1-c1nonc1N | n | n | n | n | n | n
O=C(CCSc1nc(-c2ccco2)cc(C(F)(F)F)n1)NCc1cccs1 | n | n | n | n | u | 16.4µM
CC1CCCC(NC(=O)COC(=O)COc2ccc(Br)cc2)C1C (configuration not stated) | n | n | n | n | n | n
COc1cccc(CNc2nc3cc(-c4ccccc4)sc3c(=O)n2C)c1OC | u | 23µM | u | n | 29µM | 16µM
O=C(NCCN1C(=O)S/C(=C\c2ccccc2Cl)C1=O)C1=COCCO1 | n | u | n | u | 6.5µM | 7.3µM
Cc1ccc2c(c1)N(CC(=O)N1CCCc3ccccc31)C(=O)CO2 | n | n | n | 11.6µM | n | n
COc1ccccc1CCC(=O)Nc1ccc(C)cc1Cl | n | n | n | u | n | n
O=[N+]([O-])c1ccc(NC2CCN(Cc3ccccc3)CC2)c([N+](=O)[O-])c1 | n | n | u | n | 20.6µM | u
CCn1ncc(Cl)c1C(=O)NC(=S)Nc1ccccc1Br | n | u | n | 16.4µM | n | n
O=C(Nc1ccc(Cl)c(C(F)(F)F)c1)C(Cc1ccccc1)NS(=O)(=O)c1ccc(Br)s1 (configuration not stated) | x | n | x | n | n | n
CC(=O)c1ccc(S(=O)(=O)N2CCn3cccc3C2c2ccccc2F)cc1 (configuration not stated) | x | n | x | n | n | u
SMILES | HT1080 IDH1KD tx | KB-3-1 tox | HT1080-NT tox | KB-V1 cytotox | DT40 TDP1 no CPT | TDP1 cell CPT
CCOC(=O)c1ccc(Nc2ncnc3c2cnn3-c2cccc(Cl)c2)cc1 | x | n | x | n | u | n
O=C(Nc1ccc(S(=O)(=O)N2CCOCC2)cc1)c1ccc(CN2CCc3ccccc3C2)cc1 | 20.6µM | u | u | 2.91µM | 0.92µM | 1.16µM
c1ccc(N2CCN(c3nc(-c4ccccn4)nc4ccccc34)CC2)cc1 | n | u | n | u | 4.61µM | 4.11µM
CCCc1nc2c(C)cc(Br)cn2c1Cc1ccccc1C(F)(F)F | u | n | u | n | 23.1µM | 23.1µM
CC1(C)CCC(=O)N2CC[C@H]3C[C@H](OC(=O)Nc4ccccc4)C[C@@H]1[C@H]32 | n | n | n | 18µM! | u | 16µM
O=S1(=O)C=C(Sc2nc3cc(Cl)ccc3o2)c2ccccc21 | 5.2µM | u | 5.2µM | u | 0.46µM | 0.58µM
CCC1CN(C(=O)Nc2cccc3c2CCCC3)c2cc(Cl)ccc2O1 (configuration not stated) | x | x | x | x | 21µM | u
O=C(OCc1cccc(F)c1)c1ccc2c(c1)-c1ccccc1C2=O | n | n | n | n | u | u
CCCc1cc(=O)oc2cc(OCC(=O)Nc3ccc4c(c3)OCCO4)ccc12 | n | n | n | n | n | n
S=C(Nc1ccccc1)N1CCn2cccc2C1c1cccnc1 (configuration not stated) | n | n | n | 16.4µM | n | n
O=C(N/N=C/C(Br)=C\c1ccccc1)c1ccc2nc[nH]c2c1 | u | u | n | n | 15µM | 10µM
O=C(/C=C/c1ccccc1Cl)OCC(=O)N1CCc2ccccc21 | n | n | n | n | n | n
Cc1cccc(C(=O)Nc2c(C(=O)N3CCN(c4ccc(F)cc4)CC3)oc3ccccc23)c1 | x | n | x | u | u | u
COc1ccc(NS(=O)(=O)c2ccc3oc(SC(C)C(N)=O)nc3c2)cc1 (configuration not stated) | n | x | u | x | 12µM | 16µM
COc1cccc(Oc2ccc(C(F)(F)F)cc2NC(=O)CN2C(=O)NC3(CCCC3)C2=O)c1 | n | u | u | n | u | 15µM
COC(=O)C1=C(COc2ccccc2)NC(=O)NC1c1ccc2ccccc2c1 (configuration not stated) | u | n | u | n | 23.1µM | u
Oc1ccc(N=Nc2ccc(Br)cc2)c(O)c1 | u | n | u | n | 23.1µM | 25.9µM
CSc1nc(SCC(=O)NCc2ccco2)c2c3c(sc2n1)COC(C)(C)C3 | 7.08µM | n | 7.94µM | 3.66µM | 8.2µM | 13µM
COc1cc(NC(=O)c2cc([N+](=O)[O-])ccc2NC(=O)CNC2CCCCC2C)cc(OC)c1 (configuration not stated) | n | n | u | u | u | u
COCCn1c(SCC(=O)Nc2cc(C)on2)nc2cc(Cl)ccc2c1=O | n | n | n | u | u | n
